Assay outcomes deposited in PubChem by National Center for Advancing Translational Sciences (NCATS).
GRP78 ERSR act: qHTS for Inducers of the Endoplasmic Reticulum Stress Response (ERSR) in Human Glioma: qHTS; U87-MG GRP78 promoter luciferase reporter, 16 h; Potency, µM, hits mostly activators; 420,000 compounds, 0.02% hits; further: series mostly up to about 76 µM; nearly all actives have a fitted effect of over 35% in size
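Stably transfected U87-MG glioma cells carrying a GRP78-based luciferase sensor; 16 h compound incubation. Luminescence end-point read 10 min after Bright-Glo addition at room temperature.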
G9a block: qHTS Assay for Inhibitors of Histone Lysine Methyltransferase G9a; Histone-lysine N-methyltransferase EHMT2 (Homo sapiens), Q96KQ7; G9a H3K9 monomethylation, AlphaScreen, 2 h; Potency, µM (doses to about 102 µM), actives largely listed as inhibitors; 350,000 compounds, 8.8% hits; AID 504332, 2011; further: nearly all actives have a fitted effect of over 75% in size
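Enzyme 20 nM + cpd, 15 min RT; add b-H3K9 pep 500 nM / SAM 20 uM; 2 h RT; anti-H3K9me1 Ab 0.5 ug/mL + SA donor / anti-rabbit acceptor beads 20 ug/mL each, 10 min; AlphaScreen read.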
ALOX12 inh: Primary qHTS assay for inhibitors of human arachidonate 12S-lipoxygenase (ALOX12): Round 2 | purified 12hLO, xylenol orange hydroperoxide absorbance | Potency, µM (highest dose often 108 µM), usual class: inhibitors | 580,000 compounds, 1.1% hits
Target sequence (P18054 whole entry, looked up): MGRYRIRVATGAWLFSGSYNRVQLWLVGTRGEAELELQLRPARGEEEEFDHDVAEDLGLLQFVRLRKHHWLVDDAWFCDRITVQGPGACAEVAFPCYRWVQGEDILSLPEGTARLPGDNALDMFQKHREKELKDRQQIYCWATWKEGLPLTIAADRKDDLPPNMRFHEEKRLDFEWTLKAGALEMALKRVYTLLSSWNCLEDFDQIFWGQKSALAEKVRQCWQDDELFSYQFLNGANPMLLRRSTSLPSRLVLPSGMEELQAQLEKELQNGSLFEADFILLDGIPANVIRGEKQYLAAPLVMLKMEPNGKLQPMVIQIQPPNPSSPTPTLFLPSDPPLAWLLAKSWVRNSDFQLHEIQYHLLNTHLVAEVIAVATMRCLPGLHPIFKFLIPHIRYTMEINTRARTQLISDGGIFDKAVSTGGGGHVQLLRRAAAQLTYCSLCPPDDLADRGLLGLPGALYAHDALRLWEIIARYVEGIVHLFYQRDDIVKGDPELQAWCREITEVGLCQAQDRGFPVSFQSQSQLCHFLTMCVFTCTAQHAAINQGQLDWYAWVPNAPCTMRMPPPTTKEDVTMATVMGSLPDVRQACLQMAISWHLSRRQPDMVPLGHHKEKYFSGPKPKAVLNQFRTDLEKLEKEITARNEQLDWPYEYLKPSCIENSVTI
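Purified human 12hLO at 150 nM in 25 mM Hepes, 0.01% Triton X-100, pH 7.0, preincubated 15 min at room temperature with compound. Reaction started with 40 uM arachidonic acid, 30 min at room temperature. Hydroperoxide measured by Fe-xylenol orange, 573/405 nm absorbance ratio.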
Sfp inh: qHTS Assay for Inhibitors of Bacillus subtilis Sfp phosphopantetheinyl transferase (PPTase). 4'-phosphopantetheinyl transferase ffp (Bacillus subtilis), Q9F4F7. Biochemical Sfp PPTase activity, qHTS. Potency, µM, usual class: inhibitors. 310,000 compounds, 3.5% hits;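 further: the enzyme is Sfp with the accession as filed and its product quenches rhodamine fluorescence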
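With Hepes-Na pH 7.6 buffer containing 10 mM MgCl2, Sfp (15 nM) modified BHQ-2-YbbR (12.5 uM) using rhodamine-CoA (5 uM). Two reads 30 minutes apart at 525/598 nm yielded each well's rate.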
VDR inh: Inhibitors of the vitamin D receptor (VDR): qHTS | Vitamin D3 receptor (Homo sapiens), P11473 | VDR-SRC2-3 peptide fluorescence polarization, 2 h | Potency, µM, usual class: inhibitors | 400,000 compounds, 0.93% hits
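VDR–SRC2-3 interaction, FP format. Cmpds 23 nl via pintool, brief spin, 2 h ambient incubation.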
Numbers stand for hits; – = inactive; ? = inconclusive; · = not tested or not shown; [ ] = remark or other dose. Shown is part of a subset that was picked to be rich in hits. The call rests on the fitted dose curve; in most records, active means well fitted curve in the direction sought with a large enough effect; inconclusive means small, poorly fitted or top-dose-only effect, or another doubt; inactive means no such curve, though single readings can be large; an effect the other way counts as inactive or inconclusive.

SMILES | GRP78 ERSR act | G9a block | ALOX12 inh | Sfp inh | VDR inh
CC1OC(O[C@H]2CC[C@]3(C)C4C=C[C@]56OC[C@@]7(CC[C@@H](C)[C@H](C)C75)[C@H](O)C[C@@]6(C)[C@]4(C)CC[C@H]3C2(C)C)C(OC2OC(CO)C(O)C(O)C2OC2OCC(O)C(O)C2O)C(O)C1O (stereo not given in full) | · | –[12.7 µM] | · | 89µM | ·
O=C(Nc1ccccc1F)c1ccc(CN2CCN(c3ccccc3)CC2)cc1 | – | 79.4µM | – | – | –
Cc1ccc(C)c(C(=O)COC(=O)c2cc3ccccc3[nH]2)c1 | · | · | – | · | ·
COc1ccc(CCN2CN(S(=O)(=O)c3ccccc3)c3nc4ccccc4nc32)cc1OC | – | 32µM | – | – | –
O=C(COc1cccc(Br)c1)NCCc1c[nH]c2ccccc12 | · | · | – | · | ·
COc1ccc(-c2[nH]ncc2N=Nc2ccccc2)cc1 | – | 50µM | – | ? | –
CCOC12NC(=O)CC(=O)N1C(c1ccccc1)=CS2 (stereo not given) | – | 50µM | – | – | –
Cc1nc(SCC(=O)Nc2cccnc2Cl)nc(C)c1C | – | 40µM | – | – | –
CC(=O)Nc1ccc(NC(=O)c2cc(-c3cccs3)nc3ccccc23)cc1 | · | · | – | · | ·
COc1ccc(/C=C/c2n[nH]c(=O)c(C#N)c2C)cc1 | – | 45µM | – | – | –
O=C(Nc1cccc(S(=O)(=O)N2CCOCC2)c1)c1c2c(nc3ccccc13)CCC2 | – | 22µM | – | – | –
COc1ccccc1CNC(=O)COc1ccc2c(=O)c(Oc3ccccc3)c(C)oc2c1 | · | · | – | · | ·
CCOc1ccc(-c2cc(OC(=O)c3ccccc3)c3c(C)oc(C)c3c(=O)c2)cc1 | – | 11.2µM | ? | · | ?
COC(=O)CCC1(C(=O)OC)c2ccccc2-c2ccccc21 | · | · | – | · | ·
COc1ccc(NC(=O)c2cc3sc(C)c(CN4CCCCC4)c3[nH]2)cc1OC | · | · | – | · | ·
CCOC(=O)CSc1nc2c(c(=O)[nH]c(=O)n2C)n1Cc1ccccc1Cl | · | · | – | · | ·
CCN(CC)C(=O)c1sc2nc(-c3cccs3)cc(-c3ccc(Cl)cc3)c2c1N | – | – | – | 79µM | ?
N#C/C(=C\c1ccc(-c2ccccc2)o1)c1ccccc1 | · | · | – | · | ·
CCN(CC)S(=O)(=O)c1ccc(NCc2cc(C)ccc2C)cc1 | · | · | – | · | ·
CN(C)c1ccc(S(=O)(=O)NCC(=O)OCC(=O)Nc2cccc(Cl)c2)cc1[N+](=O)[O-] | – | 56µM | – | – | –
COc1ccc2[nH]c(C)c(C(=O)CN3CCC(Cc4ccccc4)CC3)c2c1 | · | · | 25µM | · | ·
C[C@H](Nc1ccc(C(F)(F)F)cc1[N+](=O)[O-])C(=O)O | – | 56µM | – | – | –
CC(NC(=O)c1cc(F)cc(F)c1)c1cccc(NS(C)(=O)=O)c1 (stereo not given) | · | · | – | · | ·
Cc1ccnc2c([N+](=O)[O-])cccc12 | – | · | ? | · | ·
Fc1cccc(F)c1CN1CCN(c2ncccn2)CC1 | – | – | – | – | –
SMILES | GRP78 ERSR act | G9a block | ALOX12 inh | Sfp inh | VDR inh
OC(c1ccc2c(c1)OCO2)c1nccc2ccccc12 (stereo not given) | – | 45µM | ? | – | –
N#Cc1c(-c2ccccc2)cc(-c2ccccc2)[nH]c1=O | – | – | – | – | –
C[N+]1(CCCCCCC(=O)/C=N/O)CCCCCC1 | – | 14.1µM | – | – | –
CCOc1cc(/C=N/Nc2nc(-c3cccs3)c(NC(C)=O)s2)ccc1O | – | 20µM | ? | – | 35µM
Cn1cnc([N+](=O)[O-])c1S(=O)(=O)c1ccc(Cl)cc1 | – | – | – | – | 50µM
NC(=NCc1ccccc1)NCCN1CCN(Cc2ccccc2)CC1 | · | · | – | · | ·
CCN(CC)S(=O)(=O)c1ccc(Cl)c(NC(=S)NC(=O)C2CCCC2)c1 | – | – | 16µM | · | –
Cc1cccc(C)c1NC(=O)Cn1c(=O)c2c(ncn2CC(C)C)n(Cc2ccccc2)c1=O | · | · | – | · | ·
CN(C)c1ccc(N=Cc2nc(-c3ccccc3)oc2OC(=O)c2cccc(Br)c2)cc1 | – | 31.6µM | ? | – | ?
CC(=O)c1c(COC(=O)c2cccc(C)c2)nc2ccccc2[n+]1[O-] | – | ? | – | – | –
Cc1cc(Cl)c(OCCOCCN2CCNCC2)c(Cl)c1 | – | · | ? | · | –
CN(C)c1ccc2ncccc2c1 | · | · | 5µM | · | ·
